Assay [1] in a line: optical density shifts of acrAB sulA E. coli – strain DRC41, OD650, 48 h, E. coli filamentation inducer project, primary screen (AID 1152).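 Also: E. coli MC1000 strain DRC41 lacking acrAB efflux pump and sulA.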 The following applies: higher = more signal, called active from +8 up or from −8 down.
A short description of assay [2]: probe aLefty1 binding on compound microarray – biochemical, small-molecule microarray, 635/667 nm fluorescence, primary screen (AID 1153).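 Also: score merges spot fluorescence with signal-to-noise ratio from the scanned slide images.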 The following applies: higher = more signal.
Assay [3] can be described thus: plasmodial surface anion channel blockers, osmotic lysis – cell-based, P. falciparum Indochina, OD700, 1 h, primary screen (AID 1154). The following applies: P. falciparum Indochina infected RBC osmotic lysis, higher = more signal, called active from +8 up or from −8 down.
Assay [4] is described as follows: plasmodial surface anion channel blockers, osmotic lysis – cell-based, P. falciparum Indochina, OD700, 2 h, primary screen (AID 1155).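 Also: lysis reports solute entry through the parasite surface anion channel PSAC.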 The following applies: P. falciparum Indochina infected erythrocytes, higher = more signal, called active from +8 up or from −8 down.
Assay [5] in a line: changes in parasitized red cell lysis, either direction – P. falciparum Indochina, OD700, 3 h, PSAC antagonist project, primary screen (AID 1156). To be noted: P. falciparum-infected erythrocytes, osmotic lysis, higher = more signal, called active from +8 up or from −8 down.
Assay [6] is described as follows: plasmodial surface anion channel blockers, osmotic lysis – cell-based, P. falciparum Indochina, OD700, 18 h, primary screen (AID 1157). To be noted: P. falciparum Indochina infected erythrocytes, osmotic lysis OD700, 18 h; higher = more signal, called active from +8 up or from −8 down.
Assay [7] in a line: S6 kinase pathway phospho-S6 level changes – cell-based, A549, cytoblot, luminescence, serum-stimulated, primary screen (AID 1158).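 Also: serum-stimulated A549 lung adenocarcinoma cells; signal is phosphorylated S6 detected by cytoblot immunostaining with HRP secondary.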 The following applies: 5 h, higher = more signal.
For assay [8], the target named is NADPH oxidase 2 (Homo sapiens) (UniProt P04839). Nature of the assay: compounds shifting NOX2 Amplex Red fluorescence – cell-based, HEK293-NOX2, PMA-stimulated, NOX inhibitor project, primary screen (AID 1159). Also: test concentration not given here. The following applies: 45 min, higher = more signal, called active from +8 up or from −8 down.
NADPH oxidase 2 (Homo sapiens), sequence (P04839 whole entry, looked up): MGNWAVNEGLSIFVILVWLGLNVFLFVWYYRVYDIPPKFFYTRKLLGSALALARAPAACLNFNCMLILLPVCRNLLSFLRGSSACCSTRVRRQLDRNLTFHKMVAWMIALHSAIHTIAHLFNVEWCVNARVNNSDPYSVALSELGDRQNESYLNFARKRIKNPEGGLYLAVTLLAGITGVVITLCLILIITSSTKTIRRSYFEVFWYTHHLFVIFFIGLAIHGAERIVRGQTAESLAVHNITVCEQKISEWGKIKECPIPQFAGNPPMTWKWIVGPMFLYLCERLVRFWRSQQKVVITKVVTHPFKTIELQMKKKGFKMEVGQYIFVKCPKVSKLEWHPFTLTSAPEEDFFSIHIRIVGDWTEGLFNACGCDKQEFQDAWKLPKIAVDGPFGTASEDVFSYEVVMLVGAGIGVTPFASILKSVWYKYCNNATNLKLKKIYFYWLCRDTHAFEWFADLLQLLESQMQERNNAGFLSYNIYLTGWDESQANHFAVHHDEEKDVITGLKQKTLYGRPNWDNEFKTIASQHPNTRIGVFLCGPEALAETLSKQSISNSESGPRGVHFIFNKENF
The target in assay [9] is NADPH oxidase 4 (Homo sapiens) (UniProt Q9NPH5). Nature of the assay: compounds shifting NOX4 Amplex Red fluorescence – cell-based, HEK293-NOX4, tetracycline-induced, NOX inhibitor project, primary screen (AID 1160). To be noted: HEK293-NOX4, Amplex Red H2O2 fluorescence, 45 min; higher = more signal, called active from +8 up or from −8 down.
NADPH oxidase 4 (Homo sapiens), sequence (Q9NPH5 whole entry, looked up): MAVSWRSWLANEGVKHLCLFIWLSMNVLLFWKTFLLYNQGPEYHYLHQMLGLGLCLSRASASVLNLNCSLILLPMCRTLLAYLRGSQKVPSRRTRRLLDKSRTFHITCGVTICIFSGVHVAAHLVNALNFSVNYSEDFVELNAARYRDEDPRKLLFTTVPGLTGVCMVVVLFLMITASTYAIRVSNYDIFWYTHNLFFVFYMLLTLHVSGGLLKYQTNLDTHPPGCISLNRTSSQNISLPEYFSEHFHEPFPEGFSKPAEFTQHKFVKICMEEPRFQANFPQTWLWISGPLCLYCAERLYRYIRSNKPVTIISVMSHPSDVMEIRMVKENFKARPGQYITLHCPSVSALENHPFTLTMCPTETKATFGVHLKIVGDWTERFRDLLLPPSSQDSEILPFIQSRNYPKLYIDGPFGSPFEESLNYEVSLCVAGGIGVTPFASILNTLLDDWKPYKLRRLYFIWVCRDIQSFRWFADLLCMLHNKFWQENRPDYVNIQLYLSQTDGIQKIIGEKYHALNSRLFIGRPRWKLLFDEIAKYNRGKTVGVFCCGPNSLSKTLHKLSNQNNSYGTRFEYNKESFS
Assay [10] deals with NADPH oxidase 5 (Homo sapiens) (UniProt Q96PH1). Briefly: compounds shifting NOX5 Amplex Red fluorescence – cell-based, HEK293-NOX5, NOX inhibitor project, primary screen (AID 1161). The following applies: HEK293-NOX5, ionomycin, 45 min, higher = more signal.
NADPH oxidase 5 (Homo sapiens), sequence (Q96PH1 whole entry, looked up): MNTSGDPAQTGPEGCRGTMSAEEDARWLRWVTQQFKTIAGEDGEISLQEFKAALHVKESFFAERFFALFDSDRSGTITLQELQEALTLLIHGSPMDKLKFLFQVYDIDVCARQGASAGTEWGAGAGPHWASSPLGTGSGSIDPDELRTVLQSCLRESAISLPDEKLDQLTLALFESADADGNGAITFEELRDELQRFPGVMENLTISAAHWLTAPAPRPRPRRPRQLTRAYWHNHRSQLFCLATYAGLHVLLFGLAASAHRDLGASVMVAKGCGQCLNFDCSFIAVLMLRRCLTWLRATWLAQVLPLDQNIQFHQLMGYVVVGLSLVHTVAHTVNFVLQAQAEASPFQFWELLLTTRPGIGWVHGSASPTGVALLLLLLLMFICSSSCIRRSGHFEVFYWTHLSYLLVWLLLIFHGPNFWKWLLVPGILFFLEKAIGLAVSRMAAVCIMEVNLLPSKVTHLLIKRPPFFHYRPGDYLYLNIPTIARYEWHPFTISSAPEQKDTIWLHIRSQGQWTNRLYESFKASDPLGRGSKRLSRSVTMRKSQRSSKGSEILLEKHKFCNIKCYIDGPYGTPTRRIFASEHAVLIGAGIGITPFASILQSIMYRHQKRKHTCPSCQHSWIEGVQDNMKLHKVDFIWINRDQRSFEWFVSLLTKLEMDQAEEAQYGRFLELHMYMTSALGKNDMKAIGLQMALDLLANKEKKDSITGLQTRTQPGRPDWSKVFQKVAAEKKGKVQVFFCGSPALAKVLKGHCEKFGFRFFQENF
Assay [11] in a line: compound effects on lung adenocarcinoma cell viability – A549, calcein-AM fluorescence, 48 h, basal, profiling panel (AID 1162). Also: test concentration not given here. The following applies: higher = more signal.
The nature of assay [12]: compound effects on differentiated 3T3-L1 adipocyte viability – cell-based, 3T3-L1 adipocytes, calcein-AM fluorescence, 48 h, basal, profiling panel (AID 1163). Also: test concentration not given here. The following applies: 3T3-L1 adipocytes viability, higher = more signal.
Assay [13] is described as follows: compound effects on hepatocellular carcinoma cell viability – HepG2, calcein-AM fluorescence, 48 h, basal, profiling panel (AID 1164). Also: test concentration not given here. The following applies: higher = more signal.
Assay [14] can be described thus: compound effects on multiple myeloma cell viability – MM1S, calcein-AM fluorescence, 48 h, basal, profiling panel (AID 1165).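 Also: viability of MM1S multiple myeloma cells under basal unstimulated conditions; test concentration not given here.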 The following applies: higher = more signal.
Assay [15] in a line: calcein-AM signal in unstimulated myeloma cells – cell-based, calcein-AM fluorescence, 48 h, PK04 Diversity Set, profiling panel (AID 1166).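 Also: cells grown under basal conditions without added stimulus; test concentration not given here.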 The following applies: RPMI8226 myeloma viability, higher = more signal.
The nature of assay [16]: JC-1 mitochondrial signal, unstimulated HepG2 cells – cell-based, JC-1 fluorescence, 24 h, 100 nL compound, profiling panel (AID 1167). Also: test concentration not given here. The following applies: HepG2 mitochondrial potential, higher = more signal.
Assay [17] can be described thus: JC-1 mitochondrial signal, unstimulated adipocytes – cell-based, JC-1 fluorescence, 3T3-L1 adipocytes, 24 h, 100 nL compound, profiling panel (AID 1168). Also: test concentration not given here. To be noted: JC-1 mitochondrial fluorescence, higher = more signal, called active from +8 up or from −8 down.
The nature of assay [18]: JC-1 mitochondrial signal, unstimulated myeloma cells – cell-based, JC-1 fluorescence, RPMI8226, 24 h, 100 nL compound, profiling panel (AID 1169). Also: test concentration not given here. To be noted: JC-1 mitochondrial potential fluorescence, higher = more signal.
A short description of assay [19]: JC-1 mitochondrial signal, unstimulated MM1S myeloma – cell-based, JC-1 fluorescence, 24 h, 100 nL compound, profiling panel (AID 1170). Also: test concentration not given here. To be noted: MM1S mitochondrial potential, higher = more signal.
Assay [20] in a line: resazurin metabolic signal in A549 cells – cell-based, resazurin fluorescence, 24 h, PK04 Diversity Set, profiling panel (AID 1171). Also: test concentration not given here. The following applies: A549 viability, higher = more signal, called active from +8 up or from −8 down. For orientation: The colour change of resazurin is a common sign of viable cells or microbes.

Calls of active or inactive are those of the source.

Drawing on PubChem BioAssay, this text covers z-score and composite z-score for eight molecules.

Turning to `CCOC(=O)[C@H](Cc1ccccc1)NC(=O)CCC1CC(OC(=O)NCCc2ccc(F)cc2)CC2(CCCC(COC(=O)NCCOC)O2)O1` (stereo not given in full), the z-score was 0.602 (inactive) in assay [1]; 19.4 (active) in [3]; 4.99 (inactive) in assay [4]; 0.486 (inactive) in assay [5]; 0.737 (inactive) in assay [6]; 0.011 in assay [7]. In addition, the z-score in assay [8] is 0.188 (inactive); in assay [9] it was 0.251 (inactive); in assay [10] it was 0.0245; in assay [11] it was -0.153; in assay [12], -0.41; in [13], -0.981. In addition, the z-score is -3.38 in assay [14]; -1.7 in assay [15]; 0.0204 in [16]; 0.872 (inactive) in assay [17]; -0.326 in assay [18]; -1.48 in assay [19]. For the same molecule, in assay [20], the z-score was 0.042 (inactive). The composite z-score in [2] was -0.0468.

Take `COc1cccc([C@H]2Oc3ccc(OC)cc3C(=NOC[C@@H](O)COCc3ccco3)[C@@H]2O)c1`: the z-score in assay [1] was -0.964 (inactive); in assay [3], 0.55 (inactive); in assay [4], -2.05 (inactive); in assay [5], 0.135 (inactive); in assay [6], -2.01 (inactive); in assay [7], 1.04. Besides, the z-score in assay [8] was -0.262 (inactive); in assay [9], 0.378 (inactive); in [10], -0.104; in assay [11] it was 0.451; in [12] it was 0.558; in assay [13] it was 0.819. Also, the z-score was 0.667 in assay [14]; 0.414 in assay [15]; -0.959 in assay [16]; 0.461 (inactive) in assay [17]; 0.431 in assay [18]; -0.751 in assay [19]. Moreover, the z-score in assay [20] is -1.55 (inactive). Further, in assay [2], the composite z-score was -0.43.

Regarding `CCOC(=O)[C@H](Cc1ccccc1)NC(=O)OC1CC(CCC2CC(CC)=NO2)OC2(CCCC(COC(=O)NCCC(C)C)O2)C1` (stereo not given in full), the z-score in assay [1] is -0.0799 (inactive); in [3], 3.14 (inactive); in assay [4] it was -0.0787 (inactive); in assay [5], -0.648 (inactive); in assay [6], -0.39 (inactive); in assay [7], -0.459. Further, the z-score in assay [8] is -0.405 (inactive); in assay [9], 0.109 (inactive); in assay [10] it was 1.04; in assay [11], -0.0093; in [12], -1.14; in [13], -1.1. In addition, the z-score is -3.44 in assay [14]; -3.72 in [15]; -0.0294 in assay [16]; 0.513 (inactive) in assay [17]; -0.462 in assay [18]; -1.22 in assay [19]. Also, the z-score in [20] is 0.453 (inactive). The same molecule gave a composite z-score in assay [2] of -0.101.

Take `C=CC[C@@H]1C=C[C@H](ON=C2[C@H]3CCn4c(=O)n(-c5ccccc5)c(=O)n4[C@H]3[C@H](O)[C@@H]3O[C@H]23)[C@@H](CO)O1`: the z-score in [1] is -0.263 (inactive); in [3], 1.56 (inactive); in assay [4], 1.07 (inactive); in assay [5], 0.204 (inactive); in assay [6], 0.588 (inactive); in assay [7], -1.02. Besides, the z-score was -0.276 (inactive) in assay [8]; 0.964 (inactive) in assay [9]; 0.394 in assay [10]; -0.547 in assay [11]; -0.203 in assay [12]; -0.683 in assay [13]. Besides, the z-score is -1.21 in assay [14]; -0.997 in [15]; -0.568 in [16]; -1.65 (inactive) in assay [17]; -0.172 in [18]; 0.0203 in assay [19]. Besides, in [20], the z-score is -0.674 (inactive). In addition, the composite z-score in assay [2] was -0.28.

For the molecule `CCOC(=O)[C@H](Cc1ccccc1)NC(=O)CCC1CC(OC(=O)NCc2cccc3ccccc23)CC2(CCCC(COC(=O)NCc3ccccc3)O2)O1` (stereo not given in full), the z-score is -1.32 (inactive) in assay [1]; 4.71 (inactive) in assay [3]; 0.55 (inactive) in [4]; -0.562 (inactive) in assay [5]; -0.2 (inactive) in [6]; 3.91 in [7]. For the same molecule, the z-score in assay [8] was -1.59 (inactive); in assay [9], -1.2 (inactive); in assay [10], -1.7; in assay [11], 0.143; in assay [12], 0.919; in assay [13], -1.03. Also, the z-score was 0.418 in assay [14]; -0.653 in assay [15]; 1.12 in [16]; -0.39 (inactive) in [17]; -0.839 in assay [18]; -1.18 in [19]. Further, the z-score in [20] was 0.682 (inactive). The molecule also had a composite z-score in assay [2] of 0.0935.

With `C#CCCCON=C1[C@H]2CCn3c(=O)n(C)c(=O)n3[C@H]2[C@H](O)[C@@H]2O[C@H]12`, the z-score is 0.117 (inactive) in [1]; -0.611 (inactive) in assay [3]; 0.147 (inactive) in [4]; -0.354 (inactive) in [5]; 0.0334 (inactive) in assay [6]; -0.0228 in assay [7]. The z-score was -0.0249 (inactive) in assay [8]; -0.124 (inactive) in assay [9]; 0.71 in assay [10]; 0.0083 in [11]; -0.421 in [12]; 0.716 in [13]. Also, the z-score in assay [14] is -0.85; in assay [15] it was -0.801; in assay [16], 0.398; in assay [17], 0.206 (inactive); in assay [18], -0.253; in [19], 0.00711. Further, in assay [20], the z-score is -0.576 (inactive). Also, the composite z-score in assay [2] was determined as 0.126.

In the case of `CO[C@H]1COC(=O)CC=C[C@H](C)[C@@H](OC)COC(=O)[C@@H](C)NC(=O)CC=C[C@@H]1C`, the z-score in assay [1] was 0.0321 (inactive); in assay [3], -0.848 (inactive); in assay [4], -0.863 (inactive); in [5], -0.372 (inactive); in assay [6], -1.99 (inactive); in assay [7] it was 1.03. For the same molecule, the z-score in assay [8] is -0.22 (inactive); in assay [9], 0.403 (inactive); in assay [10], -0.0966; in assay [11], 0.181; in [12], 0.0797; in [13], -1.72. In addition, the z-score in assay [14] was -0.227; in assay [15], 0.0777; in assay [16] it was -0.0888; in [17], -1.76 (inactive); in [18], -0.244; in [19] it was -0.582. The z-score in assay [20] is 0.66 (inactive). Moreover, the composite z-score in [2] is -0.152.

Consider `CCOC(=O)C1=NO[C@]2(C=C(Br)C3(OCCCO3)[C@H]3O[C@H]32)C1`, for which the z-score in assay [1] was 0.209 (inactive); in assay [3], -0.228 (inactive); in assay [4] it was 0.142 (inactive); in assay [5] it was -0.348 (inactive); in assay [6], 0.0748 (inactive); in assay [7], -0.428. Besides, the z-score was 1.18 (inactive) in assay [8]; 0.492 (inactive) in assay [9]; 0.12 in [10]; -0.718 in [11]; -0.188 in assay [12]; -0.186 in [13]. Further, the z-score in assay [14] was -0.986; in assay [15], -0.172; in assay [16], -1.04; in assay [17], -0.207 (inactive); in assay [18] it was 0.157; in [19] it was 0.199. Also, the z-score in [20] was 0.0721 (inactive). The molecule further displayed a composite z-score in assay [2] of -0.0075.
